Screening results (PubChem)
DRD3 antagonist: D3 dopamine receptor (human) antagonism; actives 2.5% (n = 360,000); D3R cells, DiscoveRx beta-arrestin luminescence, antagonist mode; hits give low values; P35462; max response, negative = inhibition, %; AID 652054; in the data active = max response below about -50%; inconclusive = no clear call, values can overlap the other calls; note: % is set by controls: 0 for no effect and ±100 for the full control effect
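Cells expressing the human receptor were seeded at 1500 cells/well, incubated overnight at 37 degrees C in 5% CO2, then exposed to library compounds with dopamine controls for 90 minutes at 37 degrees C before luminescent detection.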
D1 ag: agonists of human D1 dopamine receptor. P21728. HEK293 T-REx D1 cells, calcium flux, agonist mode. activation, % at 2 µM. actives 1% (n = 360,000); in the data active = activation above about 30%; note: 0% is about no effect
Target sequence (P21728 whole entry, looked up): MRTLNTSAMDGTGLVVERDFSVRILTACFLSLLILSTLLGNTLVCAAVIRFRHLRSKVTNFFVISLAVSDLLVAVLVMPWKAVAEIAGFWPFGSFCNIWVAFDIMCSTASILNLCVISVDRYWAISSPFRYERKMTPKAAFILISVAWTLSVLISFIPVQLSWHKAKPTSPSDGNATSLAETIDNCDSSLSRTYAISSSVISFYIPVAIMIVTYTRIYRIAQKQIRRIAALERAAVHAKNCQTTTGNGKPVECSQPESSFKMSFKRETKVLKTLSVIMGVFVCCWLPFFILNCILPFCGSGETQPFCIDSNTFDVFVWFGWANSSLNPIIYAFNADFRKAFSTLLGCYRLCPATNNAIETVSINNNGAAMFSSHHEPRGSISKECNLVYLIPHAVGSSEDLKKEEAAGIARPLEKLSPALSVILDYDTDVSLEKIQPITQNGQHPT
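Tetracycline-induced HEK293 TREx D1 cells, force-coupled to calcium signalling, were dye-loaded with a no-wash calcium kit. Compound was pin-added after a 10 s baseline. Fluorescence was read kinetically at 1 cycle/s for 180 s, with calcium rises flagged as agonism.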
D3 ag: agonists of human D3 dopamine receptor | AID 652048 | actives 0.58% (n = 410,000) | D3R DiscoveRx beta-arrestin cells, luminescence, 90 min | P35462 | max activation, %; in the data active = max activation above about 30%; note: 0% is about no effect
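Agonist-mode cell screen: cells plated at 1500/well and incubated overnight at 37 °C, then exposed to library compounds for 90 min at 37 °C. Detection reagent was added for 30–60 min at room temperature, and luminescence was read.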
D1 PAM: human D1 dopamine receptor positive modulation. HEK293 TREx D1 cells, calcium flux, dopamine EC20 potentiation. potentiation, % at 10 µM. actives 0.036% (n = 360,000); in the data active = potentiation above about 30%; note: 0% is about no effect
D1 antag: blocks dopamine activation of the human D1 receptor. P21728. HEK293 TREx D1 cells, calcium flux, dopamine EC80; hits give low values. activity change, negative = inhibition, % at 10 µM. actives 3.2% (n = 360,000); in the data active = activity change below about -30%; note: % is set by controls: 0 for no effect and ±100 for the full control effect
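After overnight tetracycline induction at 30 C, force-coupled D1 HEK293 cells took up a no-wash calcium dye at room temperature. Compounds were added and monitored 180 s, and the response to EC80 dopamine was then recorded.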
* hit, by the source's call; ? = inconclusive; · = no result shown. Rows were chosen to be rich in hits. Some 6% of all compounds tested hit in one or more screens of this group.

SMILES | DRD3 antagonist | D1 ag | D3 ag | D1 PAM | D1 antag
Cc1ccc(NC(=O)C2CCC(CNS(=O)(=O)c3ccc4c(c3)CCCC(=O)N4)CC2)cc1F (centres undefined) | · | 2 | 7 | 2 | -9
CCN(CC)S(=O)(=O)c1ccc2c(c1)N(CC(=O)Nc1ccc(OC)cc1)C(=O)CS2 | · | -1 | -12 | -2 | 10
Cc1c(O)ccc(/C(Cc2ccc3ccccc3n2)=N\O)c1O | 5 | 21 | -2 | -6 | -31*
Cc1ccc(NC(=O)CCCn2c(=O)c3cccn3c3ccccc32)c(C)c1 | · | -2 | 9 | 0 | -14
CCCCNC(=O)C1c2ccccc2Oc2ccccc21 | -5 | 1 | -4 | 1 | -1
CCCCNCc1cc2ccccc2o1 | -51* | 4 | -12 | -2 | -8
Cc1ccc(S(=O)(=O)N2CCOCC2)cc1NC(=O)COC(=O)c1cc(=O)[nH]c2ccccc12 | -2 | 25 | -2 | -4 | -41*
COc1cccc2c1Oc1ncccc1N(C(=O)CCC(=O)NCc1ccc(N(C)C)cc1)C2 | · | 1 | 0 | -5 | -3
CCn1c2ccccc2c2n[nH]c(=S)nc21 | -3 | 1 | -4 | -3 | 1
Cc1onc(-c2ccccc2)c1C(=O)NNC(=O)c1ccccc1 | -4 | 1 | 1 | -6 | 4
Cc1oc2ccc(O)c(CN3CCN(Cc4ccccc4)CC3)c2c1C(=O)Nc1cccc(Cl)c1C | · | -1 | 2 | 1 | 5
CCSc1nnc(NC(=O)c2ccccn2)s1 | -84* | 6 | -2 | -3 | -6
Cc1ccccc1N1CCN(CCCN2C(=O)CC(=C(c3ccccc3)c3ccccc3)C2=O)CC1 | ? | 3 | -29 | -5 | -3
COC(=O)c1ccc2c(=O)n(CCCCCC(=O)N3CCN(c4ccccc4)CC3)c(=O)[nH]c2c1 | 6 | 6 | 28 | -6 | -36*
CCN(CCCNC(=O)c1cc(Nc2ccccc2OC)nc2ccccc12)c1cccc(C)c1 | · | 1 | 9 | -3 | -35*
CC(=O)c1ccc(OCc2cn(CC(=O)c3ccc(O)cc3)nn2)cc1 | -13 | · | -9 | · | ·
N#CC(C#N)=C1C=C2C=C(N3CCCCC3)CCC2CC1 (centres undefined) | 3 | 671* | 9 | -7 | -29
O=C(Nc1ccc(Br)cc1)c1ccc(F)c(S(=O)(=O)N2CCc3ccccc32)c1 | · | 5 | 1 | -2 | 11
O=S(=O)(c1ccc(OCC(O)CN2CCC(Cc3ccccc3)CC2)cc1)N1CCOCC1 (centres undefined) | -59* | 16 | -32 | -3 | -12
COc1ccccc1N1CCN(CCCNC(=O)C2CCCN(c3ncnc4c3nc3n4CCCCC3)C2)CC1 (centres undefined) | -104* | 0 | -20 | -12 | -28
COc1cccc(C(=O)NCc2cn3cccc(C)c3n2)c1 | · | -1 | -11 | -3 | -1
CN1C(=O)c2ccccc2Sc2ccc(NC(=O)N3CCN(c4ccc(F)cc4)CC3)cc21 | · | 0 | 1 | -1 | -1
CCN(CC)C(=O)c1[nH]cnc1C(=O)NCc1ccccc1 | -54* | · | -3 | · | ·
O=C(OCC(O)C(O)C(O)C(SCc1ccccc1)SCc1ccccc1)c1ccccc1 (centres undefined) | -67* | · | -5 | · | ·
CCN1CCN(CCCNC(=O)c2cc3cc4ccc(OC)cc4nc3o2)CC1 | -28 | 0 | 3 | -8 | -5
SMILES | DRD3 antagonist | D1 ag | D3 ag | D1 PAM | D1 antag
Cc1nn(C)c2c1c(-c1ccccc1)cc(=O)n2Cc1ccccc1Cl | · | 19 | 6 | -4 | 27
CC(=O)c1c(C)[nH]c(C(=O)Nc2nc(-c3ccc(Cl)cc3)cs2)c1C | 5 | 21 | 10 | -15 | -32*
Cc1cccc(Nc2nc(N)c([N+](=O)[O-])c(N3CCCC(C)C3)n2)c1 (centres undefined) | 6 | 2 | 4 | 2 | 10
O=C(CSc1nccn1Cc1ccco1)Nc1ccc(F)cc1 | -4 | -1 | 0 | -1 | -13
COc1ccc(CNc2ncc(-c3ccccc3)n2C)c(OC)c1OC | 1 | 3 | 2 | -2 | -30*
COCCNC(=O)CSc1nc2ccccc2c(=O)n1CC1CCCO1 (centres undefined) | 10 | 3 | 1 | -3 | -76*
CN(C)CCNc1oc(-c2ccccc2Cl)nc1S(=O)(=O)c1ccccc1 | -1 | 6 | -15 | 0 | 20
CCOC(=O)CN(C(=O)CSc1nnc(COc2ccc(OC)cc2)n1C)c1ccccc1 | 4 | -1 | -2 | -3 | -46*
CCCCCCCCCCCCCCCC(=O)OC(C)C | · | · | 5 | · | ·
CCN(CC)CCCNC(=O)Cn1cc2c(n1)CCC(C)C2 (centres undefined) | 15 | 1 | 4 | -4 | -41*
O=C(COC(=O)c1ccc(Cl)cc1O)NC(=O)C1CCCCC1 | 5 | -2 | 4 | -2 | -16
O=C(CN1C(=O)C2C3C=CC(C3)C2C1=O)NCc1ccco1 (centres undefined) | -9 | 1 | 0 | 31* | 22
Cc1nc(C/C(=N\N)c2ccc(O)cc2O)cs1 | 6 | 3 | -7 | -3 | -32*
CCCNC(=O)C1CN(S(=O)(=O)c2ccc(C)cc2)c2ccccc2O1 (centres undefined) | 6 | 0 | 17 | -8 | -6
Cc1csc2nc(COC(=O)c3ccc(NC(=O)c4ccccc4Br)cc3)cc(=O)n12 | · | 11 | -4 | 0 | -21
Cn1cc(C(=O)NCN2CCCCC2)c2ccccc21 | 0 | 2 | -9 | -4 | -40*
Cc1cc(C)c(NC(=O)Cc2ccc(-n3c(C)nc4cccnc43)cc2)c(C)c1 | · | 0 | 0 | 3 | 4
Oc1c(CN2CCCCC2)cc(Br)c2cccnc12 | -74* | 2 | -29 | 4 | -8
CCN1C(=O)C(O)(CC(=O)c2c(C)coc2C)c2ccccc21 (centres undefined) | -8 | 0 | -2 | -1 | -45*
CCCSc1nc(O)c(C2OC(=O)c3c2ccc(OC)c3OC)c(=O)n1-c1ccccc1 (centres undefined) | 0 | 0 | -8 | -4 | 1
N=C1/C(=C\c2ccc(-c3cccc(Cl)c3)o2)C(=O)N=C2SC=C(c3ccccc3)N12 | -12 | 0 | -7 | 5 | 5
COc1cc(OC)c(OC)cc1CN(C)CC1CCCN(CCc2ccccc2F)C1 (centres undefined) | -51* | 2 | -3 | -4 | -22
CCCc1cc(C(=O)Nc2cc(Br)ccc2O)no1 | -4 | 40* | -6 | -4 | -15
O=C1C2CCCN2C(=O)N1CCCCN1CCN(c2ccc(F)cc2)CC1 (centres undefined) | -75* | 5 | -9 | -10 | -34*
Cc1ccc(C(=O)COC(=O)CCN2C(=O)C3C4CCC(C4)C3C2=O)cc1[N+](=O)[O-] (centres undefined) | -12 | 21 | -10 | -5 | -42*
COc1cccc(NC(=O)COC(=O)c2c3c(nc4ccccc24)CCC(C)C3)c1 (centres undefined) | 33 | 1 | 53* | -3 | 12
CCOC(=O)c1c(C)sc(-c2c(-c3ccc4c(c3)OCCO4)[nH]c3c2c(=O)n(C)c(=O)n3C)c1O | · | -2 | 3 | -1 | -14
